Experimental findings from PubChem BioAssay (NCI) are described below.

A short description of test [1]: NCI Yeast Anticancer Drug Screen. Data for the rad50 strain (AID 155).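 Further: 0% = growth of vehicle-only cultures of the same strain.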 Conditions: S. cerevisiae rad50 strain growth inhibition, stronger effect = higher value. Put shortly: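 Relative growth inhibition (compound vs vehicle) was measured in yeast with a defined repair-gene alteration.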
Test [2] is described as follows: NCI Yeast Anticancer Drug Screen. Data for the mec2-1 strain (AID 157). Conditions: S. cerevisiae mec2-1 strain, stronger effect = higher value. In outline: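 mec2-1 yeast strain, carrying an alteration in DNA damage repair or cell cycle control, was exposed to compounds; growth inhibition was measured relative to vehicle-treated controls.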
Test [3] can be described thus: NCI Yeast Anticancer Drug Screen. Data for the sgs1 mgt1 strain (AID 161).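 Further: 0% = growth of cultures given vehicle only.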 Conditions: S. cerevisiae sgs1 mgt1 strain, stronger effect = higher value. In outline: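 This yeast growth screen uses a strain with defined DNA-repair lesions; compound-treated growth is compared with vehicle-treated growth.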
Test [4] is described as follows: NCI Yeast Anticancer Drug Screen. Data for the cln2 rad14 strain (AID 165).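 Further: 0% = growth equal to vehicle treated cultures.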 Conditions: S. cerevisiae cln2 rad14 strain, stronger effect = higher value. In outline: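 Yeast carrying cln2 and rad14 alterations (cell cycle control and DNA damage repair) were exposed to compounds. Growth inhibition was measured against vehicle-treated controls.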
Test [5] can be described thus: NCI Yeast Anticancer Drug Screen. Data for the bub3 strain (AID 167). Conditions: S. cerevisiae bub3 mutant strain, stronger effect = higher value. Put shortly:
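Screening used yeast with an engineered genetic alteration affecting cell cycle control. Compound-exposed cultures were compared with vehicle cultures, and reduced growth was taken as inhibition.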

The nature of test [6]: NCI Yeast Anticancer Drug Screen. Data for the mlh1 rad18 strain (AID 175). Conditions: S. cerevisiae mlh1 rad18 strain growth inhibition, stronger effect = higher value. In outline: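 Growth inhibition of the yeast strain was measured after compound exposure and expressed relative to vehicle-treated controls. The strain carries defined defects in DNA damage repair.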
Where [7] appears, read: at 5.0 µM (retest, dose inferred, filed as 0.5).
[8] abbreviates: at 50.0 µM (retest, dose inferred, filed as 5.0).

About 79,000 compounds went through this panel and 15% of them were active in at least one assay; those are over-represented in the sample as a whole. A number with no mark means an inactive call. Active and inactive are the calls of the source. No stated cut-off is given here; in the data, active means growth inhibition above about 70%; inactive means the rest.

Turning to `COc1ccc(C(=O)C(CN2CCCC2)CN2CCCC2)cc1`, the growth inhibition in test [1] (setting [7]) is -1%; in test [1] (setting [8]), 75% (active); in test [1] (at 50.0 µM), 47.6%; in test [2] (setting [7]) it was 4%; in test [2] (setting [8]), 88% (active); in test [2] (at 50.0 µM), 88.1% (active). For the same compound, the growth inhibition in test [3] (setting [7]) was -5%; in test [3] (setting [8]) it was 82% (active); in test [3] (at 50.0 µM), 44%; in test [4] (setting [7]), 2%; in test [4] (setting [8]), 54%; in test [4] (at 50.0 µM), 7.4%. The growth inhibition in test [5] (setting [7]) was -5%; in test [5] (setting [8]), 81% (active); in test [5] (at 50.0 µM) it was 59.5%; in test [6] (setting [7]) it was 3%; in test [6] (setting [8]), 79% (active); in test [6] (at 50.0 µM), 69.3%.
Turning to `NNC(=O)NN=C(c1ccccc1)c1ccccc1`, the growth inhibition in test [1] (setting [7]) is 0%; in test [1] (setting [8]), 16%; in test [1] (at 50.0 µM) it was 1.5%; in test [2] (setting [7]), -2%; in test [2] (setting [8]) it was 1%; in test [2] (at 50.0 µM), -13.2%. In addition, the growth inhibition in test [3] (setting [7]) is -3%; in test [3] (setting [8]) it was 0%; in test [3] (at 50.0 µM) it was 11.4%; in test [4] (setting [7]) it was 0%; in test [4] (setting [8]) it was -12%; in test [4] (at 50.0 µM) it was -26.5%. For the same compound, the growth inhibition was -4% in test [5] (setting [7]); -1% in test [5] (setting [8]); 3.95% in test [5] (at 50.0 µM); -11% in test [6] (setting [7]); 1% in test [6] (setting [8]); 33.1% in test [6] (at 50.0 µM).
With `O=C(N/N=C/c1ccccc1)c1ccc([N+](=O)[O-])cc1`, the growth inhibition in test [1] (setting [7]) was 16%; in test [1] (setting [8]), 15%; in test [1] (at 50.0 µM), 8.6%; in test [2] (setting [7]), -3%; in test [2] (setting [8]) it was 6%; in test [2] (at 50.0 µM) it was 7.3%. The growth inhibition was 22% in test [3] (setting [7]); 12% in test [3] (setting [8]); 1.15% in test [3] (at 50.0 µM); 12% in test [4] (setting [7]); 19% in test [4] (setting [8]); -1.35% in test [4] (at 50.0 µM). Also, the growth inhibition is 17% in test [5] (setting [7]); 24% in test [5] (setting [8]); 14.9% in test [5] (at 50.0 µM); 15% in test [6] (setting [7]); 18% in test [6] (setting [8]); 1.05% in test [6] (at 50.0 µM).
Regarding `CC(=O)c1cc(-c2ccc(C)cc2)nc2c(C)cc(C)cc12`, the growth inhibition in test [1] (setting [7]) was 5%; in test [1] (setting [8]), 15%; in test [1] (at 50.0 µM), 32.9%; in test [2] (setting [7]), 5%; in test [2] (setting [8]), 33%; in test [2] (at 50.0 µM), 60.5%. Further, the growth inhibition in test [3] (setting [7]) was 6%; in test [3] (setting [8]), 32%; in test [3] (at 50.0 µM), -9.2%; in test [4] (setting [7]) it was 1%; in test [4] (setting [8]) it was 41%; in test [4] (at 50.0 µM), 76.8% (active). Moreover, the growth inhibition in test [5] (setting [7]) was 10%; in test [5] (setting [8]), 40%; in test [5] (at 50.0 µM) it was 95.2% (active); in test [6] (setting [7]), 27%; in test [6] (setting [8]), 41%; in test [6] (at 50.0 µM), 94.2% (active).
For the compound `O=S(=O)(O)c1cc2ccccc2c(O)c1N=Nc1ccccc1`, the growth inhibition was 1% in test [1] (setting [7]); 97% (active) in test [1] (setting [8]); -33.1% in test [1] (at 50.0 µM); -1% in test [2] (setting [7]); 98% (active) in test [2] (setting [8]); -16% in test [2] (at 50.0 µM). Also, the growth inhibition is 1% in test [3] (setting [7]); 98% (active) in test [3] (setting [8]); -3.25% in test [3] (at 50.0 µM); -16% in test [4] (setting [7]); 97% (active) in test [4] (setting [8]); 31.1% in test [4] (at 50.0 µM). The growth inhibition in test [5] (setting [7]) was -1%; in test [5] (setting [8]), 98% (active); in test [5] (at 50.0 µM), -0.1%; in test [6] (setting [7]), 2%; in test [6] (setting [8]), 98% (active); in test [6] (at 50.0 µM) it was 7.6%.
With `Cc1c2cc[n+](C)cc2c(C)c2c1sc1ccccc12`, the growth inhibition was 21% in test [1] (setting [7]); 97% (active) in test [1] (setting [8]); 39.4% in test [1] (at 50.0 µM); -2% in test [2] (setting [7]); 98% (active) in test [2] (setting [8]); 91.2% (active) in test [2] (at 50.0 µM). Moreover, the growth inhibition in test [3] (setting [7]) was 18%; in test [3] (setting [8]), 99% (active); in test [3] (at 50.0 µM), 90.8% (active); in test [4] (setting [7]), 4%; in test [4] (setting [8]) it was 97% (active); in test [4] (at 50.0 µM) it was 91.5% (active). Further, the growth inhibition is 16% in test [5] (setting [7]); 99% (active) in test [5] (setting [8]); 92.7% (active) in test [5] (at 50.0 µM); 8% in test [6] (setting [7]); 97% (active) in test [6] (setting [8]); 91.5% (active) in test [6] (at 50.0 µM).
Regarding `CC(=O)OC1(c2ccccc2)N=C(c2ccccc2)N=C1c1ccccc1` (configuration not stated), the growth inhibition in test [1] (setting [7]) was 13%; in test [1] (setting [8]) it was 28%; in test [1] (at 50.0 µM) it was 28.9%; in test [2] (setting [7]), 4%; in test [2] (setting [8]), 13%; in test [2] (at 50.0 µM), 19.1%. The growth inhibition in test [3] (setting [7]) was 6%; in test [3] (setting [8]), 37%; in test [3] (at 50.0 µM) it was 65.8%; in test [4] (setting [7]) it was 13%; in test [4] (setting [8]), 28%; in test [4] (at 50.0 µM), 38.3%. Further, the growth inhibition in test [5] (setting [7]) is 13%; in test [5] (setting [8]), 24%; in test [5] (at 50.0 µM), 41.9%; in test [6] (setting [7]) it was 3%; in test [6] (setting [8]) it was 39%; in test [6] (at 50.0 µM) it was 70.1% (active).
On to `CCCCSc1n[nH]c(=O)nc1SC`, for which the growth inhibition in test [1] (setting [7]) was -142%; in test [1] (setting [8]), 88% (active); in test [1] (at 50.0 µM) it was 47.1%; in test [2] (setting [7]), -63%; in test [2] (setting [8]), 79% (active); in test [2] (at 50.0 µM), 48.6%. Besides, the growth inhibition in test [3] (setting [7]) is -57%; in test [3] (setting [8]), 83% (active); in test [3] (at 50.0 µM), 46.5%; in test [4] (setting [7]), -56%; in test [4] (setting [8]), 90% (active); in test [4] (at 50.0 µM), 73.8% (active). The growth inhibition in test [5] (setting [7]) was -64%; in test [5] (setting [8]), 87% (active); in test [5] (at 50.0 µM), 52.4%; in test [6] (setting [7]), -114%; in test [6] (setting [8]), 94% (active); in test [6] (at 50.0 µM) it was 50.9%.
Regarding `CCC[CH2][Sn]([CH2]CCC)([O]C(=O)c1cc(F)cc(F)c1)[O]C(=O)c1cc(F)cc(F)c1`, the growth inhibition was 54% in test [1] (setting [7]); 54% in test [1] (setting [8]); 22.4% in test [1] (at 50.0 µM); 26% in test [2] (setting [7]); 26% in test [2] (setting [8]); 52.4% in test [2] (at 50.0 µM). The growth inhibition in test [3] (setting [7]) is 65%; in test [3] (setting [8]) it was 65%; in test [3] (at 50.0 µM), 16.4%; in test [4] (setting [7]) it was 18%; in test [4] (setting [8]), 18%; in test [4] (at 50.0 µM), 36.2%. In addition, the growth inhibition is 21% in test [5] (setting [7]); 21% in test [5] (setting [8]); 67.7% in test [5] (at 50.0 µM); 21% in test [6] (setting [7]); 21% in test [6] (setting [8]); 68.1% in test [6] (at 50.0 µM).
